Source: PubChem (National Center for Advancing Translational Sciences (NCATS))
Vif-APOBEC3G blk: Vif-A3G binding inhibition; Q9HC16; Potency, µM (series often up to 46.1 µM), inactives show at the top dose activity, negative = active, most hits filed as inhibitors; HeLa A3G-eYFP + Vif (tagged APOBEC3G with the HIV-1 protein that degrades it), YFP fluorescence, overnight; 0.076% of 410,000 active; further: on the % scale 0 is the no-effect control and ±100 the full control effect; nearly all actives have a fitted effect of over 60% in size
Target sequence (Q9HC16 whole entry, looked up): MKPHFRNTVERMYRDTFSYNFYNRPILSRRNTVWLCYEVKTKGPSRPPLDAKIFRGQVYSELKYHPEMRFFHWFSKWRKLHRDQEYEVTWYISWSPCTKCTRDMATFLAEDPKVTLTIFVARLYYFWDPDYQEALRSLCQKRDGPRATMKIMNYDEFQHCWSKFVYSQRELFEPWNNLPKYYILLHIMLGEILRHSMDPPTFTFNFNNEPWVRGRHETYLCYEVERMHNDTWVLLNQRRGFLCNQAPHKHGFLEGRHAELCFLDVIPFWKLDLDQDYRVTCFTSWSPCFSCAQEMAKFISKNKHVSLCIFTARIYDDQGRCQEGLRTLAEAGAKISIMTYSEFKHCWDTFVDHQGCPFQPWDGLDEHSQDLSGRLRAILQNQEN
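Read-out is eYFP fluorescence (Ex 488/Em 500-530) from Vif-expressing HeLa A3G-eYFP cells; more signal means A3G escaped Vif-mediated degradation. Cells plated overnight, compound pinned in, incubated overnight at 37 deg C.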
Epigenetic reg: derepresses silenced GFP reporter in murine cells; murine LDR cells, GFP reporter derepression, 30 h; Potency, µM (titrated, usually from 53.9 µM), without a hit: at the top dose GFP activation, actives largely listed as activators; 0.2% of 280,000 active; AID 1865; further: % of control where 0% means no effect; nearly all actives have a fitted effect of over 60% in size
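Murine LDR cells bearing a silenced CMV-driven GFP reporter were exposed to compound for 30 h at 37 C. After PBS washes, GFP-positive cells (20-120 um objects) counted by laser-scanning microplate cytometry.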
Vif-APOBEC3F blk: blocks the Vif interaction with APOBEC3F; HeLa A3F-eYFP + Vif (tagged APOBEC3F with the HIV-1 protein that degrades it), YFP fluorescence increase; 0.2% of 390,000 active; Potency, µM (titrated, usually from 46.1 µM), for the others: at the top dose activity, negative = active; further: % of control where 0% means no effect; nearly all actives have a fitted effect of over 65% in size
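HeLa cells stably expressing Vif plus C-terminally eYFP-tagged A3F were seeded, incubated overnight at 37 deg C, dosed with compound, incubated overnight again at 37 deg C. Yellow fluorescence (Ex 488/Em 500-530) reported blocked Vif-mediated A3F-eYFP degradation.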
PINK1 modulator: PINK1 expression modulation | PINK1 immunofluorescence, high-content cytometry, 24 h | Potency, µM (series often up to 76.6 µM), for the others: at the highest dose activation (PINK1 increase), most hits filed as activators | 0.2% of 410,000 active | AID 624263; active means well fitted activation curve with a large enough effect; inconclusive means small, poorly fitted or top-dose-only effect; cell line not stated here; further: % of control where 0% means no effect; nearly all actives have a fitted effect of over 65% in size
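Readout is PINK1 immunofluorescence, quantified alongside mitochondrial, cell and nuclear markers by laser-scanning microplate cytometry. Cells from a stable line were exposed to compound titrations (5 concentrations) for 24 hours, with CCCP controls.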
Numbers without * were called inactive; i = inactive; ? = inconclusive; . = not tested or not shown; [ ] = remark or other dose. Sampled rows, rich in hits. Any-hit rate of the full collection: about 0.52%. Unless noted, the call rests on the fitted dose curve; in most records, active means well fitted curve in the direction sought with a large enough effect; inconclusive means small, poorly fitted or top-dose-only effect, or another doubt; inactive means no such curve, though single readings can be large; an effect the other way counts as inactive or inconclusive. Potency means the concentration at half of the fitted maximal effect.

SMILES	Vif-APOBEC3G blk	Epigenetic reg	Vif-APOBEC3F blk	PINK1 modulator
COc1cc([N+](=O)[O-])ccc1NC(=S)Nc1cc(C(=O)OC(C)C)cc(C(=O)OC(C)C)c1	-2%	-1%	-6%	16µM*
CCOC(=O)c1sc(NC(=S)NC(=O)c2ccco2)nc1C	-1%	-1%	22µM*	0%
CCCCN(CCCC)CC1OCc2ccccc2CO1	2%	1%	-20%	4µM*
Cc1c(N=Nc2c(-c3ccc([N+](=O)[O-])cc3)[nH]n(C(N)=S)c2=O)cccc1[N+](=O)[O-]	-7%	-2%	1%	3.2µM*
Cc1ccc(CNc2nc(CN3CCCCC3c3cccnc3)nc3ccccc23)o1 (stereo not given)	.	.	.	0%
O=C1/C(=C/c2ccc([N+](=O)[O-])cc2)Oc2cc(O)ccc21	-2%	.	22µM*	?
O=C1c2cccc3c([N+](=O)[O-])ccc(c23)C(=O)N1O	11µM*	.	5µM*	15%
COC(=O)c1ccc(N)c(N=CC2=C(O)CC(C)(C)CC2=O)c1	-6%	-1%	?	5%
CCOC(=O)c1c(-c2ccc(OC)cc2)csc1/N=C/N(C)C	-19%	-1%	-9%	-2%
Cc1noc(C)c1CC(=O)NCC1Cc2cc(-c3cccc(OC(F)(F)F)c3)ccc2O1 (stereo not given)	.	.	.	0%
COc1ccc2c(c1)c1nc3ccccc3nc1n2Cc1ccc(OC)c(OC)c1	?	?	25µM*	5%
Cc1ccc(-n2c(C)cc(/C=c3/sc4nc5ccccc5n4c3=O)c2C)cc1	0%	-1%	.	10%
Cc1nn(CCCC(=O)Nc2cc(Oc3ccccc3)cc([N+](=O)[O-])c2)c(C)c1[N+](=O)[O-]	2%	-1%	-5%	6%
COCCN1CCn2c(nc3cc(NC(=O)NC4CCCCC4)ccc32)C1	2%	-1%	-8%	0%
CCN(CC)c1ccc2cc(-c3nc4sc5c(c4c(=O)[nH]3)CCC(C(C)(C)C)C5)c(=O)oc2c1 (stereo not given)	10µM*	1%	?	2%
CN1C=C/C(=C\c2cc[n+](C)c3ccccc23)c2ccccc21	5%	0%	?	5µM*
CCCCCCc1cc2cc(-c3nnc(-c4ccccc4O)o3)c(=O)oc2cc1O	3.2µM*	6.3µM*	?	?
COc1ccc2oc(=O)c(-c3nc4ccccc4o3)cc2c1	?	0%	13µM*	-2%
Cc1ccc2ccc3cc(C(=O)N4CCN(c5ccccc5F)CC4)nc3c2[nH]1	-5%	1%	-2%	3%
COc1ccc(/C=C/c2sc3ccccc3[n+]2CCCCI)cc1OC	-9%	.	.	0%
COc1ccccc1Oc1ccc(NC(=O)c2ccc(Cl)cc2)cc1	3%	2%	2%	6%
Cc1cc(N2CCC(C)CC2)nc(-c2ccccc2O)n1	-2%	1%	3%	3%
O=c1[nH]c2ccccc2n2c(C(F)(F)F)nnc12	-26%	.	10µM*	7%
COc1ccc(CN2C[C@H](Sc3nc4ccccc4[nH]3)C[C@H]2C(=O)N(C)C)c2ccccc12	.	.	.	1%
Cc1cccc(C)c1NC1=C(Cl)C(=O)OC1OC(=O)c1ccccc1 (stereo not given)	-1%	0%	-19%	0%
SMILES	Vif-APOBEC3G blk	Epigenetic reg	Vif-APOBEC3F blk	PINK1 modulator
COc1ccc(-c2ccnc(-n3ncc(C(=O)NCc4ccon4)c3C3CC3)n2)cc1F	.	.	.	8%
CC(C)c1cccc(-c2ccc3c(c2)S(=O)(=O)c2cccc(C(=O)NCc4ccccc4Cl)c2C3=O)c1	0%	.	11µM*	19%
O=C(Nc1nccs1)c1ccc(-c2ccc([N+](=O)[O-])cc2)o1	-1%	1%	8%	35µM*
COc1cc(C(=O)NCC(=O)N2CCN(S(=O)(=O)c3cc(C)ccc3C)CC2)cc(OC)c1OC	6.3µM*	.	-15%	2%
Cc1ccc(S(=O)(=O)Nc2ccccc2CNc2ccc(Br)cn2)cc1	-8%	1%	0%	16µM*
O=C(NNc1ccccc1[N+](=O)[O-])Nc1ccc(Cl)c(Cl)c1	-4%	1%	?	?
C/C(=N\NC(=O)CN1CCOCC1)C(C)(C)C	-5%	-6%	6%	10µM*
C[C@@H]1CN(Cc2ccc3c(c2)CN(Cc2nc(-c4ccccc4)cs2)CCO3)C[C@H](C)O1	.	.	.	0%
NC(=O)C1CCN(c2nc3ccccc3nc2NS(=O)(=O)c2ccc(Br)cc2)CC1	-1%	.	25µM*	0%
